# Data published in the supplement of paper PMC8047044.
# Structures can show the parent of a compound that is named as a salt.
# Tested on: Neuro-2a
# Experiment: neurite formation score, plate-normalized to DMSO control mean 5.04 (score (0-8 scale)); higher = more or longer neurites
# Details: 1 µM
# Protocol: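 Neuro-2a mouse neuroblastoma cells in PLL-coated 96-well plates were pre-treated for 1 h in DMEM(+) with each kinase inhibitor at 1 µM, then switched to serum-free DMEM(-) with inhibitor to induce neurite outgrowth and fixed about 2-3 h later. Three blinded observers scored neurite formation from 0 (no neurites) to 8 (long neurites on almost all cells).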
row,Structure (SMILES),neurite formation score
1,CC(C)(C#N)c1ccc(N2C(=O)OCc3cnc4ccc(-c5cnc6ccccc6c5)cc4c32)cc1,3.63
2,CC(C)(CCCCCC(O)CCCCCC(C)(C)C(=O)O)C(=O)O,0.138
3,Cc1ccc(NC(=O)c2ccc(CN3CCN(C)CC3)cc2)cc1Nc1nc(-c2cccnc2)cs1 [Masitinib (AB1010)],4.24
4,Clc1ccc(C2(c3ccc(-c4cn[nH]c4)cc3)CCNCC2)cc1,5.24
5,C[C@@H]1COCCN1c1cc(C2(S(C)(=O)=O)CC2)nc(-c2cccc3[nH]ccc23)n1,4.57
6,CC(=O)Nc1cccc(-n2c(=O)n(C3CC3)c(=O)c3c(Nc4ccc(I)cc4F)n(C)c(=O)c(C)c32)c1,3.57
7,NC(=O)Nc1cc(-c2cccc(F)c2)sc1C(=O)N[C@H]1CCCNC1,-0.431
8,CC[C@@H]1C(=O)N(C)c2cnc(Nc3ccc(C(=O)N[C@H]4CC[C@H](N5CCN(CC6CC6)CC5)CC4)cc3OC)nc2N1C(C)C [BI6727 (Volasertib)],5.29
9,CCN1CCN(Cc2ccc(Nc3ncc(F)c(-c4cc(F)c5nc(C)n(C(C)C)c5c4)n3)nc2)CC1,4.57
10,CC(=O)c1c(C)c2cnc(Nc3ccc(N4CCNCC4)cn3)nc2n(C2CCCC2)c1=O,4.57
11,O=C1NCCSc2c1sc1ccc(O)cc21,3.69
12,Cn1cnc(-c2cc3nccc(Oc4ccc(NC(=S)NC(=O)Cc5ccccc5)cc4F)c3s2)c1,3.69
13,COc1ccc(S(=O)(=O)N(CCO)c2ccccc2CN(C)C/C=C/c2ccc(Cl)cc2)cc1 [KN-93 Phosphate],4.21
14,CCS(=O)(=O)c1cccc(-c2cc(C(=O)NC3CCN(C)CC3)c(C)c3[nH]c4ncc(C)cc4c23)c1,2.69
15,CC(C)(C)NS(=O)(=O)c1cncc(-c2cc(F)c3nc(N)nn3c2)c1,4.36
16,N#Cc1cccc(-c2c[nH]c3ncnc(N4CCOCC4)c23)c1,5.21
17,Cc1ccc(C(=O)Nc2ccc(CN3CCN(C)CC3)c(C(F)(F)F)c2)cc1C#Cc1cnc2cccnn12,1.24
18,CC1(COc2ccc3c(c2)ncn3-c2ccc3cccc(N4CCC(N)CC4)c3n2)COC1,3.57
19,COc1cc(Nc2c(C#N)cnc3cc(OCCCN4CCN(C)CC4)c(OC)cc23)c(Cl)cc1Cl [Bosutinib (SKI-606)],4.57
20,c1nc2c(NC3CCCCC3)nc(Nc3ccc(N4CCOCC4)cc3)nc2[nH]1 [Reversine],5.02

row,Structure (SMILES),neurite formation score
1,COc1cc2nccc(Oc3ccc(NC(=O)C4(C(=O)Nc5ccc(F)cc5)CC4)cc3)c2cc1OC,3.57
2,CNC(=O)c1cc(Oc2ccc(NC(=O)Nc3ccc(Cl)c(C(F)(F)F)c3)c(F)c2)ccn1 [Regorafenib hydrochloride],3.69
3,CN(C)CCSSCCNC(=O)C1CCN(C(=O)CSc2ccc(Cl)cc2)CC1,3.63
4,N#CC[C@H](C1CCCC1)n1cc(-c2ncnc3[nH]ccc23)cn1 [Ruxolitinib phosphate],5.02
5,COc1ccc2c(c1)c(C1=C(c3c[nH]c4ccccc34)C(=O)NC1=O)cn2CCCN(C)C,5.24
6,Cc1ccc(-n2nc(C(C)(C)C)cc2NC(=O)Nc2ccc(OCCN3CCOCC3)c3ccccc23)cc1 [BIRB 796 (Doramapimod)],4.57
7,CS(=O)(=O)c1ccc(-c2cnc(N)c(C(=O)Nc3ccccc3)n2)cc1,4.24
8,O=C(NOCC(O)CO)c1cc(Br)c(F)c(F)c1Nc1ccc(I)cc1F (centres undefined),4.57
9,O=C(Nc1cccc(Nc2ncc(Br)c(NCCc3cnc[nH]3)n2)c1)N1CCCC1,3.91
10,CCn1c(N)c(C(=O)NC)c(=O)c2ccc(C#CC(C)(O)COC)nc21 (centres undefined),4.54
11,Cc1cn(-c2cc(NC(=O)c3ccc(C)c(Nc4nccc(-c5cccnc5)n4)c3)cc(C(F)(F)F)c2)cn1 [Nilotinib(AMN-107)],4.57
12,CNC(=O)c1ccc(C)c(-n2c(C)cc(OCc3ccc(F)cc3F)c(Br)c2=O)c1,3.57
13,O=C1NCCc2[nH]c(-c3ccncc3)cc21,5.69
14,COc1cc2c(Nc3ccc(NC(=O)c4ccccc4)cc3)ncnc2cc1OCCCN1CCOCC1,3.69
15,O=c1cc(N2CCOCC2)oc2c(-c3ccccc3)cccc12,5.24
16,O=C(c1cccc(Cl)c1F)N1CCN(Cc2cccc(Nc3nccs3)n2)CC1,4.14
17,N#CC[C@H](C1CCCC1)n1cc(-c2ncnc3[nH]ccc23)cn1,4.91
18,"CCCCCCCCCCCCCC(=O)OC[C@H](CO)OC(=O)CCCCCCCCCCCCC [1,2-Dimyristoyl-sn-glycerol]",4.88
19,C=CC(=O)Nc1ccc2ncnc(Nc3ccc(OCc4cccc(F)c4)c(Cl)c3)c2c1,4.24
